Data: PubChem BioAssay (EPA / NIEHS)
Values joined by “and” are separate entries in the source; they are usually repeats but may differ in a detail not shown here. Identical values can stand only once. The source holds several records for some structures; these can differ, active in one and inactive in another. Active and inactive are the calls of the source. How the source made its calls: active means hit-call score of the fitted dose curve at least 0.9, where 1 is the maximum; inactive means score below 0.9.

Experiment: CCTE_Shafer_MEA_dev_per_network_spike_spike_number_mean: CCTE's Neural Network Formation Assay for Mean Number of Spikes in a Network Spike, Shafer Lab (AID 2284053)
Description: CCTE_Shafer_MEA_dev assay is conducted using Axion Biosystems 48 well microelectrode array (MEA) plates and Maestro recording system. Each well of the MEA plate contains a grid of 16 microelectrodes embedded in the culture surface. Electrically active cells, such as neurons, can be cultured over the electrodes, and electrical activity in these cells can be recorded extracellularly. The spontaneous firing of neurons is captured from each electrode on a microsecond timescale providing both temporally and spatially precise data. […] The CCTE_Shafer_MEA_dev assay uses primary cultures of rat cortical neurons. Recordings are made on days post-plating 5, 7, 9 and 12. As these cultures mature over time, neural networks develop functional activity and form cohesive networks in which electrical activity can be highly coordinated. CCTE_Shafer_MEA_dev_per_network_spike_spike_number_mean is 1 of 19 assay components of the CCTE_Shafer_MEA_dev assay. It measures the average number of spikes (action potential firings) in a network spike (temporally-clustered group of spikes across multiple electrodes) as the number of spikes that occur within a 0.05 s time window at the peak of a network spike divided by the total number of network spikes during a recording in a microelectrode array (MEA) using Axion Biosystems Maestro 768 channel amplifier with the AxIS adaptive spike detector. To collapse across multiple recordings made on days post-plating 5, 7, 9 and 12, the trapezoidal area-under-the-curve of the component is calculated.Data from the assay component CCTE_Shafer_MEA_dev_per_network_spike_spike_number_mean was analyzed into 1 assay endpoint. This assay endpoint, CCTE_Shafer_MEA_dev_per_network_spike_spike_number_mean, was analyzed in the negative analysis fitting direction relative to DMSO as the negative control and baseline of activity. Using a type of functional reporter, gain or loss-of-signal activity can be used to understand electrical activity.
On the day prior to culture, each well was coated thoroughly with 150 uL of 0.05% polyethyleneimine (PEI, Sigma Cat P3143) in 50 mM HEPES (Sigma Cat H7523) at a pH of 8. The plate was incubated at 37C for one hour. PEI was rinsed out with 500 uL of sterile water three times. Plates were stored at 4C until the day of culture. This culture was plated at a seeding density of 1.5 x 10^5 cells/well on a 48-well MEA plate, prepared as described above. Cells were administered via a 25 uL media/laminin ([…]; Sigma Cat L2020-1MG) drop directly onto the microelectrode array, as adding the cells with the laminin results in better attachment than pre-coating with laminin. After 2 hours, an additional 475 uL of cortical media was added and the cells returned to the incubator. Exposure starts at day 0 of plating and is continued over twelve days of network development until the experiment is terminated. Cells are fed with fresh medium on DIV 5 and 9, following the recordings on those days. The entire volume of media in the well is exchanged and any vehicle or compound treatment is renewed. Complete details are found in OP-NHEERL/ISTD/SBB/TJS/2015-03-r0 (available on request, email shafer.tim@epa.gov). Measurement of the electrical activity is non-invasive, and recordings can be made from the same plate over multiple different days of the culture. In cortical neurons, this allows for the measurement of extracellular action potentials over the period during which networks form in the MEA plate.

Row | SMILES | AC50 | outcome
1 | CNC(=O)Oc1cccc2c1OC(C)(C)C2 | 49.6 µM (active) | inactive
2 | COP(=S)(OC)SCN1C(=O)c2ccccc2C1=O | 31.8 µM (active) | inactive
3 | ClC1=C(Cl)C2(Cl)C3C(Cl)C=CC3C1(Cl)C2(Cl)Cl (configuration not stated) | 2.98 µM (active) | 
4 | CCC[CH2][Sn]([Cl])([CH2]CCC)[CH2]CCC | 0.0632 µM (active) | 
5 | ClC1=C(Cl)[C@]2(Cl)[C@H]3[C@H]([C@@H]4C=C[C@H]3C4)[C@@]1(Cl)C2(Cl)Cl | 1.98 µM (active) | 
6 | CCCCOC(=O)c1ccccc1C(=O)OCc1ccccc1 |  | inactive
7 | CN(C)[C@@H]1C(=O)C(C(N)=O)=C(O)[C@@]2(O)C(=O)C3=C(O)c4c(O)cccc4[C@@](C)(O)[C@H]3C[C@@H]12 |  | inactive
8 | C1=Cc2cccc3cccc1c23 |  | inactive
9 | CC(C)(C)C(O)(CCc1ccc(Cl)cc1)Cn1cncn1 (configuration not stated) | 15 µM (active) | 
10 | Nc1cc(Cl)cc(C(=O)O)c1Cl |  | inactive
11 | OCCOCCO |  | inactive
12 | CCNS(=O)(=O)C(F)(F)C(F)(F)C(F)(F)C(F)(F)C(F)(F)C(F)(F)C(F)(F)C(F)(F)F | 4.54 µM (active) and 2.66 µM (active) | 
13 | O=P(OCCCl)(OCCCl)OCCCl |  | inactive
14 | [Cl-].[Cl-].[Hg+2] | 0.894 µM (active) | 
15 | Clc1ccc(C(c2ccc(Cl)cc2)C(Cl)(Cl)Cl)cc1 | 6.95 µM (active) and 5.75 µM (active) | 
16 | [O-][Cl+]O |  | inactive
17 | COC(=O)Nc1nc2ccccc2[nH]1 | 12.5 µM (active) | 
18 | CC(C)(O)c1cnn2c(-c3ccc(F)c(-c4c(F)cccc4C#N)c3)cnc2n1 |  | inactive
19 | Clc1ccc(C(c2ccc(Cl)cc2)C(Cl)Cl)cc1 | 4.95 µM (active) | 
20 | CC(C)COC(=O)c1ccccc1C(=O)OCC(C)C | 13.6 µM (active) | 
